Results published in PubChem BioAssay AID1159580 (chemical genetic matrix, 2015).
The whole screen tested about 5,500 compounds, of which about 2,000 (36%) were called active. Another 18% or so got no clear call; they are omitted. The list shows a part of the results. Values without a mark were called inactive. Rule as the data show it: active = normalized growth mostly below about 0.91 (no sharp cut-off); inconclusive = no clear call, values can overlap the other calls; inactive = mostly above about 0.92.

Test: chemical genetic growth profiling, strain panel (AID 1159580);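 also: tested at 20 µM; growth read once vehicle control cultures reached saturation at 30 °C; 1 = growth at the plate median or of vehicle wells; lower values mean less growth of the strain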
Conditions: growth OD
[1] = S. cerevisiae deletion strains, locus YAL013W, strain DEP1, stronger effect = lower value
[2] = S. cerevisiae deletion strains, locus YBR229C, strain ROT2, stronger effect = lower value
[3] = S. cerevisiae deletion strains, locus YCL061C, strain MRC1, stronger effect = lower value
[4] = S. cerevisiae deletion strains, locus YDL101C, strain DUN1, stronger effect = lower value
[5] = S. cerevisiae deletion strains, locus YDR150W, strain NUM1, stronger effect = lower value
[6] = S. cerevisiae deletion strains, locus YEL061C, strain CIN8, stronger effect = lower value
[7] = S. cerevisiae deletion strains, locus YGR078C, strain PAC10, stronger effect = lower value
[8] = S. cerevisiae deletion strains, locus YGR229C, strain SMI1, stronger effect = lower value
[9] = S. cerevisiae deletion strains, locus YHR030C, strain SLT2, stronger effect = lower value
[10] = S. cerevisiae deletion strains, locus YHR087W, strain rtc3, stronger effect = lower value
[11] = S. cerevisiae deletion strains, locus YJR043C, strain POL32, stronger effect = lower value
[12] = S. cerevisiae deletion strains, locus YJR075W, strain HOC1, stronger effect = lower value
[13] = S. cerevisiae deletion strains, locus YLR039C, strain RIC1, stronger effect = lower value
[14] = S. cerevisiae deletion strains, locus YLR058C, strain SHM2 (second series), stronger effect = lower value
[15] = S. cerevisiae deletion strains, locus YLR085C, strain ARP6, stronger effect = lower value
[16] = S. cerevisiae deletion strains, locus YLR262C, strain YPT6, stronger effect = lower value
[17] = S. cerevisiae deletion strains, locus YML094W, strain GIM5, stronger effect = lower value
[18] = S. cerevisiae deletion strains, locus YMR219W, strain ESC1, stronger effect = lower value
[19] = S. cerevisiae deletion strains, locus YMR263W, strain SAP30, stronger effect = lower value
[20] = S. cerevisiae deletion strains, locus YMR307W, strain GAS1, stronger effect = lower value
[21] = S. cerevisiae deletion strains, locus YNL153C, strain GIM3, stronger effect = lower value
[22] = S. cerevisiae deletion strains, locus YNL298W, strain CLA4 (second series), stronger effect = lower value
[23] = S. cerevisiae deletion strains, locus YNL322C, strain KRE1, stronger effect = lower value
[24] = S. cerevisiae deletion strains, locus YNR030W, strain Alg12, stronger effect = lower value
[25] = S. cerevisiae deletion strains, locus YPL055C, strain LGE1, stronger effect = lower value
[26] = S. cerevisiae deletion strains, locus YPL241C, strain CIN2, stronger effect = lower value
[27] = S. cerevisiae deletion strains, locus YPR135W, strain CTF4, stronger effect = lower value

## COC(=O)c1ccc(S(=O)(=O)N2CCC(C(N)=O)CC2)n1C
[1]
  normalized growth: 0.97
[2]
  normalized growth: 1
[3]
  normalized growth: 0.99
[4]
  normalized growth: 0.97
S. cerevisiae deletion strains, locus YDL134C, strain PPH21, stronger effect = lower value
  normalized growth: 1.03
[5]
  normalized growth: 0.881
[6]
  normalized growth: 1.02
[7]
  normalized growth: 0.989
[8]
  normalized growth: 1
[9]
  normalized growth: 1.05
[10]
  normalized growth: 0.993
[11]
  normalized growth: 0.983
[12]
  normalized growth: 0.988
S. cerevisiae deletion strains, locus YKL190W, strain CNB1, stronger effect = lower value
  normalized growth: 1.02
[13]
  normalized growth: 1.01
[14]
  normalized growth: 0.991
[15]
  normalized growth: 1.06
[16]
  normalized growth: 1.03
[17]
  normalized growth: 0.999
[18]
  normalized growth: 0.99
[19]
  normalized growth: 0.981
[20]
  normalized growth: 1.05
[21]
  normalized growth: 1.01
[22]
  normalized growth: 1.06
[23]
  normalized growth: 1
[24]
  normalized growth: 1.04
[25]
  normalized growth: 0.852
[26]
  normalized growth: 1.02
[27]
  normalized growth: 1

## CCOC(=O)c1ccc(NC(N)=S)cc1
[1]
  normalized growth: 1.01
[2]
  normalized growth: 1.01
[3]
  normalized growth: 0.994
[4]
  normalized growth: 0.994
[5]
  normalized growth: 0.941
[6]
  normalized growth: 0.998
[7]
  normalized growth: 0.993
[8]
  normalized growth: 1
[9]
  normalized growth: 1.03
[10]
  normalized growth: 0.992
[11]
  normalized growth: 0.997
[12]
  normalized growth: 0.956
[13]
  normalized growth: 1.01
[14]
  normalized growth: 0.998
[15]
  normalized growth: 0.974
[16]
  normalized growth: 1.05
[17]
  normalized growth: 0.966
[18]
  normalized growth: 0.998
[19]
  normalized growth: 0.935
[20]
  normalized growth: 0.935
[21]
  normalized growth: 0.979
[22]
  normalized growth: 1
[23]
  normalized growth: 1.01
[24]
  normalized growth: 1
[25]
  normalized growth: 0.949
[26]
  normalized growth: 0.986
[27]
  normalized growth: 0.968
S. cerevisiae strains, strain wild type, stronger effect = lower value
  normalized growth: 1.01

## CCOC(=O)c1ccc(NC(=O)CCC(=O)O)cc1
[1]
  normalized growth: 0.994
[2]
  normalized growth: 0.983
[4]
  normalized growth: 0.978
[5]
  normalized growth: 0.99
[6]
  normalized growth: 0.99
[7]
  normalized growth: 0.99
[9]
  normalized growth: 1.07
[10]
  normalized growth: 0.982
[11]
  normalized growth: 1.01
[12]
  normalized growth: 1
[13]
  normalized growth: 1.06
[14]
  normalized growth: 0.987
[15]
  normalized growth: 1.02
[16]
  normalized growth: 1.05
[17]
  normalized growth: 1
[18]
  normalized growth: 0.991
[19]
  normalized growth: 0.981
[20]
  normalized growth: 1.01
[21]
  normalized growth: 1.01
[22]
  normalized growth: 1.01
[23]
  normalized growth: 0.989
[24]
  normalized growth: 1.02
S. cerevisiae deletion strains, locus YOL006C, strain TOP1, stronger effect = lower value
  normalized growth: 1.04
[25]
  normalized growth: 1
[26]
  normalized growth: 1.01
[27]
  normalized growth: 1.13

## CCOC(=O)/C(C#N)=C(\Nc1ccc(C(=O)OCC)cc1)SC
S. cerevisiae deletion strains, locus YAR019C, strain CDC15, stronger effect = lower value
  normalized growth: 0.982
S. cerevisiae deletion strains, locus YBL105C, strain PKC1, stronger effect = lower value
  normalized growth: 0.977
S. cerevisiae deletion strains, locus YBR135W, strain CKS1, stronger effect = lower value
  normalized growth: 0.98
S. cerevisiae deletion strains, locus YBR136W, strain MEC1, stronger effect = lower value
  normalized growth: 0.974
S. cerevisiae deletion strains, locus YBR160W, strain CDC28, stronger effect = lower value
  normalized growth: 0.98
S. cerevisiae deletion strains, locus YDL017W, strain CDC7, stronger effect = lower value
  normalized growth: 0.978
S. cerevisiae deletion strains, locus YDL028C, strain MPS1, stronger effect = lower value
  normalized growth: 0.984
[4]
  normalized growth: 0.977
S. cerevisiae deletion strains, locus YDL108W, strain KIN28, stronger effect = lower value
  normalized growth: 0.972
S. cerevisiae deletion strains, locus YDL132W, strain cdc53, stronger effect = lower value
  normalized growth: 0.981
S. cerevisiae deletion strains, locus YDL214C, strain PRR2, stronger effect = lower value
  normalized growth: 0.929
S. cerevisiae deletion strains, locus YDR052C, strain DBF4, stronger effect = lower value
  normalized growth: 0.983
S. cerevisiae deletion strains, locus YDR054C, strain cdc34, stronger effect = lower value
  normalized growth: 0.984
S. cerevisiae deletion strains, locus YDR226W, strain ADK1, stronger effect = lower value
  normalized growth: 0.979
S. cerevisiae deletion strains, locus YDR477W, strain SNF1, stronger effect = lower value
  normalized growth: 0.954
S. cerevisiae deletion strains, locus YER123W, strain YCK3, stronger effect = lower value
  normalized growth: 0.91
S. cerevisiae deletion strains, locus YER133W, strain GLC7, stronger effect = lower value
  normalized growth: 0.945
S. cerevisiae deletion strains, locus YFL009W, strain cdc4, stronger effect = lower value
  normalized growth: 0.978
S. cerevisiae deletion strains, locus YFL029C, strain CAK1, stronger effect = lower value
  normalized growth: 0.982
S. cerevisiae deletion strains, locus YFR003C, strain YPI1, stronger effect = lower value
  normalized growth: 0.977
S. cerevisiae deletion strains, locus YFR019W, strain FAB1, stronger effect = lower value
  normalized growth: 0.968
S. cerevisiae deletion strains, locus YFR028C, strain CDC14, stronger effect = lower value
  normalized growth: 0.979
S. cerevisiae deletion strains, locus YGR040W, strain KSS1, stronger effect = lower value
  normalized growth: 0.946
S. cerevisiae deletion strains, locus YGR052W, strain FMP48, stronger effect = lower value
  normalized growth: 0.959
S. cerevisiae deletion strains, locus YGR092W, strain DBF2, stronger effect = lower value
  normalized growth: 0.947
[9]
  normalized growth: 0.815 (active)
S. cerevisiae deletion strains, locus YHR079C, strain IRE1, stronger effect = lower value
  normalized growth: 0.841
S. cerevisiae deletion strains, locus YHR082C, strain KSP1, stronger effect = lower value
  normalized growth: 0.998
S. cerevisiae deletion strains, locus YHR205W, strain SCH9, stronger effect = lower value
  normalized growth: 0.872
S. cerevisiae deletion strains, locus YIL147C, strain SLN1, stronger effect = lower value
  normalized growth: 0.98
S. cerevisiae deletion strains, locus YJL095W, strain BCK1, stronger effect = lower value
  normalized growth: 0.934
S. cerevisiae deletion strains, locus YJL128C, strain PBS2, stronger effect = lower value
  normalized growth: 0.913
S. cerevisiae deletion strains, locus YJL157C, strain FAR1, stronger effect = lower value
  normalized growth: 0.945
S. cerevisiae deletion strains, locus YJR016C, strain ILV3, stronger effect = lower value
  normalized growth: 0.99
S. cerevisiae deletion strains, locus YJR066W, strain TOR1 (second series), stronger effect = lower value
  normalized growth: 0.941
S. cerevisiae deletion strains, locus YJR066W, strain TOR1, stronger effect = lower value
  normalized growth: 0.985
S. cerevisiae deletion strains, locus YKL048C, strain ELM1, stronger effect = lower value
  normalized growth: 0.921
S. cerevisiae deletion strains, locus YKL067W, strain YNK1, stronger effect = lower value
  normalized growth: 0.928
S. cerevisiae deletion strains, locus YKL101W, strain HSL1, stronger effect = lower value
  normalized growth: 0.908
S. cerevisiae deletion strains, locus YKL193C, strain SDS22, stronger effect = lower value
  normalized growth: 0.984
S. cerevisiae deletion strains, locus YKL203C, strain TOR2, stronger effect = lower value
  normalized growth: 0.977
S. cerevisiae deletion strains, locus YLR113W, strain HOG1, stronger effect = lower value
  normalized growth: 0.706 (active)
S. cerevisiae deletion strains, locus YLR133W, strain CKI1, stronger effect = lower value
  normalized growth: 0.953
S. cerevisiae deletion strains, locus YLR403W, strain SFP1, stronger effect = lower value
  normalized growth: 0.954
S. cerevisiae deletion strains, locus YML070W, strain DAK1, stronger effect = lower value
  normalized growth: 0.909
S. cerevisiae deletion strains, locus YMR001C, strain CDC5, stronger effect = lower value
  normalized growth: 0.981
S. cerevisiae deletion strains, locus YMR205C, strain PFK2 (second series), stronger effect = lower value
  normalized growth: 0.949
S. cerevisiae deletion strains, locus YMR277W, strain FCP1, stronger effect = lower value
  normalized growth: 0.983
S. cerevisiae deletion strains, locus YNL006W, strain LST8, stronger effect = lower value
  normalized growth: 0.98
S. cerevisiae deletion strains, locus YNL020C, strain ARK1, stronger effect = lower value
  normalized growth: 0.944
S. cerevisiae deletion strains, locus YNL161W, strain CBK1, stronger effect = lower value
  normalized growth: 0.978
S. cerevisiae deletion strains, locus YNL183C, strain NPR1, stronger effect = lower value
  normalized growth: 0.948
S. cerevisiae deletion strains, locus YNL207W, strain RIO2, stronger effect = lower value
  normalized growth: 0.975
S. cerevisiae deletion strains, locus YNL222W, strain SSU72, stronger effect = lower value
  normalized growth: 0.982
S. cerevisiae deletion strains, locus YNL307C, strain MCK1 (second series), stronger effect = lower value
  normalized growth: 0.931
S. cerevisiae deletion strains, locus YOL078W, strain AVO1, stronger effect = lower value
  normalized growth: 0.994
S. cerevisiae deletion strains, locus YOL136C, strain PFK27, stronger effect = lower value
  normalized growth: 0.912
S. cerevisiae deletion strains, locus YOR061W, strain CKA2, stronger effect = lower value
  normalized growth: 0.949
S. cerevisiae deletion strains, locus YOR119C, strain RIO1, stronger effect = lower value
  normalized growth: 1.02
S. cerevisiae deletion strains, locus YOR231W, strain MKK1, stronger effect = lower value
  normalized growth: 0.864
S. cerevisiae deletion strains, locus YOR329C, strain SCD5, stronger effect = lower value
  normalized growth: 0.98
S. cerevisiae deletion strains, locus YPL031C, strain PHO85, stronger effect = lower value
  normalized growth: 0.957
S. cerevisiae deletion strains, locus YPL153C, strain RAD53, stronger effect = lower value
  normalized growth: 0.954
S. cerevisiae deletion strains, locus YPL204W, strain HRR25, stronger effect = lower value
  normalized growth: 0.948
S. cerevisiae deletion strains, locus YPL209C, strain IPL1, stronger effect = lower value
  normalized growth: 0.982
S. cerevisiae deletion strains, locus YPL256C, strain CLN2, stronger effect = lower value
  normalized growth: 0.751 (active)
S. cerevisiae deletion strains, locus YPR025C, strain CCL1, stronger effect = lower value
  normalized growth: 0.979
S. cerevisiae deletion strains, locus YPR106W, strain ISR1, stronger effect = lower value
  normalized growth: 0.978
S. cerevisiae deletion strains, locus YPR111W, strain DBF20, stronger effect = lower value
  normalized growth: 0.947
S. cerevisiae deletion strains, strain NNK1, stronger effect = lower value
  normalized growth: 0.959
S. cerevisiae deletion strains, strain TSCII, stronger effect = lower value
  normalized growth: 0.984
